Rows were chosen to be rich in hits. Some 3.3% of all compounds tested hit in one or more screens of this group.
D3 ag = agonists of human D3 dopamine receptor. D3R DiscoveRx beta-arrestin cells, luminescence, 90 min. hit rate 0.58% among 410,000. AID 652048. max activation, %. P35462; in the data active = max activation above about 30%; note: 0% is about no effect
Target sequence (P35462 whole entry, looked up): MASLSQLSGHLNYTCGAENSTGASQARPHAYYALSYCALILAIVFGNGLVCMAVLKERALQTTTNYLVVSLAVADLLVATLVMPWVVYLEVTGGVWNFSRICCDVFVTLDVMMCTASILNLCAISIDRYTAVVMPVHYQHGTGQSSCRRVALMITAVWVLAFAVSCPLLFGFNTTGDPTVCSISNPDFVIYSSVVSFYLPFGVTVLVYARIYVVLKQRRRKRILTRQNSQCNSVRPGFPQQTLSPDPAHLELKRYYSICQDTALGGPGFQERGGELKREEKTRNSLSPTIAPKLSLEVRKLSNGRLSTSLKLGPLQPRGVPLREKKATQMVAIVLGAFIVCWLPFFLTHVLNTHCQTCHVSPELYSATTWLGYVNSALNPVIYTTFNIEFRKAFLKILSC
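Cells at 1500/well, incubated overnight, then treated with pinned compounds (dopamine as control) for 90 min at 37 degrees C. DiscoveRx reagent added for 30 - 60 minutes at room temperature; luminescence read.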
DRD3 antagonist = antagonists of human D3 dopamine receptor | AID 652054 | max response, negative = inhibition, % | P35462 | D3R cells, DiscoveRx beta-arrestin luminescence, antagonist mode; stronger effect = lower value | hit rate 2.5% among 360,000; in the data active = max response below about -50%; inconclusive = no clear call, values can overlap the other calls; note: % is set by controls: 0 for no effect and ±100 for the full control effect
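Cells plated overnight at 1500 cells/well, then exposed to library compounds with dopamine controls for 90 minutes at 37 degrees C. DiscoveRx reagent added for 30–60 minutes at room temperature; luminescence read, quantitative HTS format.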
PI4K2A inh = inhibitors of human PI4K2A; activity change, negative = inhibition, % at 76.9 µM; purified PI4K2A, ADP-Glo luminescence, 1 h; stronger effect = lower value; AID 1346378; Q9BTU6; hit rate 0.13% among 420,000; in the data active = activity change below about -50%; inconclusive = mostly about -30% to -49%;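 note: -100% = wells without enzyme as full effect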
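In this quantitative HTS, ADP production by PI4K2A was quantified luminescently after 1 h at ambient temperature; 100 microM adenosine served as plate-quality control.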
LDHA inh = blocks human lactate dehydrogenase A; P00338; purified LDHA, NADH/diaphorase-resazurin fluorescence; stronger effect = lower value; activity change, % (values are at about 110 or 230 µM); hit rate 0.15% among 480,000; AID 1347041; in the data active = activity change below about -30%; inconclusive = mostly about -25% to -30%;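 note: plate controls were DMSO wells for no effect and wells without enzyme for full effect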
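Human LDH5 (2 nM) was incubated with 0.06 mM NADH and 0.2 mM pyruvate for 5 min at room temperature in Tris pH 7.4. Remaining NADH was coupled through diaphorase/resazurin, and resorufin fluorescence was read at 0 and 20 min.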
PI5P4K alpha inh = blocks human PI5P4K alpha kinase activity; P48426; PI5P4Kalpha enzyme, ADP-Glo luminescence, 60 min; stronger effect = lower value; max response, %; hit rate 1.2% among 330,000; AID 652105; active = max response of -50% or lower; inconclusive = between -30% and -50%; inactive = -30% or higher; note: value at the top dose of about 77 µM; % is set by controls: 0 for no effect and ±100 for the full control effect
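Single end-point luminescence (ADP-Glo) quantified ADP from PI5P4Kalpha turnover; ATP 5 microM final, 1 h at RT, 0.1% CHAPS and 0.28 mM EGTA in HEPES pH 7.4.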
Starred values were filed as active, the others as inactive; ? = inconclusive; · = not tested or not shown; ! = not confirmed by another sample.

SMILES	D3 ag	DRD3 antagonist	PI4K2A inh	LDHA inh	PI5P4K alpha inh
Cc1cc(/C=C2\SC(=S)NC2=O)c(C)[nH]1	11.1	-22.6	-13.2	-11.0	-76.6*
COCCn1nnnc1C(c1cc2cccc(C)c2[nH]c1=O)N1CCN(c2ccccc2F)CC1 (configuration not stated)	-2.2	-53.5*	-8.0	10.4	2.5
CCOc1ccc(OCC(=O)NCCS(=O)(=O)N2CCN(c3ccc(F)cc3)CC2)cc1	37.9*!	16.8	9.7	-3.0	5.7
Cc1cc(Cl)cc(Br)c1OCCCCn1cncn1	2.7	-4.0	4.2	?	3.5
COc1ccc2c(c1)CCC/C2=N\OC(=O)c1cc(Cl)ccc1SC	·	·	·	14.4	·
c1ccc(-c2ccccc2OCCCCn2ccnc2)cc1	-4.2	-5.9	1.7	-37.1*	-2.0
Oc1ccc([S+]2CCCC2)c2ccccc12	·	·	·	28.5	·
CCC(C)(NC(=O)Cc1c[nH]c2ccccc12)C(=O)NC1CCCC1 (configuration not stated)	·	·	·	25.8	·
COc1ccc(C2c3c(ncn(CCc4ccccc4)c3=N)Oc3ccc4ccccc4c32)cc1OC (configuration not stated)	·	·	·	6.2	·
Cc1ccc(C)c(NC(=S)c2ccc3ccccc3n2)c1	-5.2	9.3	-3.2	-1.1	35.0
OCCC1CN(Cc2cccc(C(F)(F)F)c2)CCN1Cc1ccccc1 (configuration not stated)	-13.3	-71.9*	-2.3	3.7	5.6
CCCOc1cc(OCCC)c2c(C)c(CCC)c(=O)oc2c1	·	·	·	-1.0	·
O=C(Nc1ccccc1-c1nc(-c2ccco2)no1)c1ccc(Br)o1	·	·	·	-4.2	·
N#CC1=C2SCN(Cc3ccccc3)CN2C(=O)CC1c1cccs1 (configuration not stated)	2.8	-8.6	-13.3	11.1	-58.8*
O=C(c1cc(-c2ccc3c(c2)OCO3)on1)N1CCN(c2ccccc2)CC1	53.0*	55.6	-3.0	-0.2	·
CCN1CCN(C(C(=O)NC2CCCCC2)c2ccc(Cl)cc2)CC1 (configuration not stated)	-9.3	-59.8*	0.3	0.2	1.5
Cc1ccc(-n2ncc(Br)c(Br)c2=O)cc1	-25.0	-75.8*	12.8	-0.8	3.2
Cc1ccc(N=Nc2ccc(O)c3ncccc23)cc1	-12.9	-118.5*	-2.0	-0.2	-10.4
O=[N+]([O-])c1cc(O)c2ncccc2c1	-16.4	-58.3*	-27.7	36.9	-3.1
COC(=O)/C(=C\c1c(OC)cc(OC)cc1OC)C(=O)c1ccc2c(c1)OCO2	12.7	-93.5*	-5.1	-4.8	-0.7
COc1ccccc1Nc1nc(-c2ccc3c(c2)CCC(=O)N3)cs1	·	·	·	-31.3*	·
COc1ccc(-n2nnnc2SCC(=O)NC2CCCC2)cc1OC	3.8	4.6	4.4	-2.6	-6.5
CCOC(=O)/C(C#N)=C/c1sccc1C	·	·	·	1.3	·
COc1cc2c(-c3ccccc3O)nc3c(c(C)nn3-c3ccccc3)c2cc1OC	7.8	51.4	-1.3	0.7	-8.3
Oc1ccc2ccccc2c1C=NCCSSCCN=Cc1c(O)ccc2ccccc12	·	·	·	-1.8	·
SMILES	D3 ag	DRD3 antagonist	PI4K2A inh	LDHA inh	PI5P4K alpha inh
COC(=O)C1=C(C)N(Cc2ccccc2)C(=NCC(C)C)N[C@H]1c1ccccc1	7.9	-2.6	-0.6	-6.1	-13.8
Cc1cccc(C)c1N(CC(=O)N1CCN(C)CC1)S(C)(=O)=O	4.1	-79.2*	10.8	-2.7	-4.1
COc1ccc(/C=C/C(=O)Nc2nc(-c3cccs3)ns2)cc1OC	36.2*	·	-1.3	-2.0	·
CCOc1ccccc1NC(=O)c1ccc2ccccc2n1	·	·	·	6.1	·
Cc1nn(C)cc1-c1cc(C(F)F)c2c(C3CC3)nn(CC(=O)O)c2n1	·	·	·	4.8	·
O=C(c1cc(F)c(F)c(F)c1F)N1CCN(Cc2ccc3c(c2)OCO3)CC1	-2.9	8.6	1.2	-0.4	1.0
O=C(Cn1c(-c2cccs2)cc2cc(F)ccc21)NCCCN1CCN(c2ccccc2F)CC1	27.8	·	-2.7	-7.6	·
O=C(/C=C/c1ccc(Br)cc1)NC(=S)Nc1ccc(S(=O)(=O)Nc2nccs2)cc1	-24.7	-52.8*	-7.2	-1.2	-7.2
C/C(=N\OC(=O)c1ccc(Cl)cc1)c1nccs1	-2.1	39.3	-1.9	0.0	-7.9
CC1C(=O)NN=C1C(=O)N/N=C\c1ccc(O)cc1O (configuration not stated)	-17.6	-8.3	-15.2	8.4	-59.8*
COc1ccccc1OCCCCN1CCC(C)CC1	-46.4	?	4.7	-17.8	-6.1
COc1ccc(C(CNC(=O)COc2ccc(F)cc2Cl)N2CCCCC2)cc1 (configuration not stated)	-14.0	-26.2	1.6	0.0	-0.2
CCN(CC)c1ccc2cc(-c3nc(-c4ccc(Cl)cc4Cl)cs3)c(=O)oc2c1	-6.1	·	-1.9	-4.5	·
Cc1ccc(S(=O)(=O)N2[C@@H](c3ccc(Cl)cc3)C(C(=O)O)=CC[C@H]2c2ccc(C(C)C)cc2)cc1	-46.8	-22.2	2.2	-2.3	-5.0
c1ccc(-c2nnsc2-c2ccccc2)cc1	4.0	1.2	-0.1	1.7	-59.8*
Cc1ccc(N2CC(C(=O)N3CCN(c4cccc(C(F)(F)F)c4)CC3)CC2=O)cc1 (configuration not stated)	·	·	·	2.3	·
COc1ccc(C(CNC(=O)COc2cccc(C(F)(F)F)c2)N2CCCC2)cc1 (configuration not stated)	-26.2	-106.9*	-1.7	-1.0	25.1
CC(=O)Nc1ccccc1OCC(=O)c1ccc2c(c1)OCO2	46.6*	13.3	3.2	11.8	·
COC(=O)c1ccc(S(=O)(=O)N2CCC(NC(=O)Cc3cccc(C)c3)CC2)cc1	·	·	3.8	·	·
Nc1nccnc1C(=O)NCCc1cccc(F)c1	·	·	·	9.3	·
O=C(NCCN1CCN(c2ccccc2)CC1)C1CCN(S(=O)(=O)c2cccc3nonc23)CC1	41.4*	-6.8	1.8	-5.3	-3.2
O=C(Nc1ccc2c(c1)OCCO2)C(CCc1ccccc1)N(Cc1ccccc1)Cc1ccccc1 (configuration not stated)	-2.3	0.0	2.0	-6.6	0.2
Cc1ccc(NC(=O)CSCC(=O)OC(C)C(=O)Nc2ccc(S(N)(=O)=O)cc2)c(C)c1 (configuration not stated)	5.1	0.0	-2.7	-43.8*	0.5
Brc1ccccc1OCCNCc1ccccc1	4.3	-71.5*	3.2	-12.2	3.0
O=C(O)Cn1c(SCc2ccccc2)nc2ccccc21	3.9	-53.4*	1.3	-7.2	0.4
COc1ccccc1N1CCN(CCCN2C(=O)C3CCCCN3C2=O)CC1 (configuration not stated)	-11.8	-65.6*	-0.1	-0.7	2.9
O=C(C[n+]1cccc(C(=O)Nc2ccccc2)c1)c1ccc(Cl)cc1	-4.4	?	-1.5	4.8	-0.1
O=C(COc1cc2oc(=O)c3c(c2cc1Cl)CCCC3)N1C[C@H]2C[C@@H](C1)c1cccc(=O)n1C2	-17.9	-57.8*	-0.1	0.8	-8.6
O=[N+]([O-])c1cc2c(cc1/C=N/n1c(-c3ccccc3)n[nH]c1=S)OCO2	-4.8	?	3.4	-5.6	-10.4

Screens: PubChem BioAssay, National Center for Advancing Translational Sciences (NCATS)
